# Results: PubChem BioAssay (NCI)
# The panel holds about 79,000 compounds, 15% with a hit somewhere; the sample as a whole holds those more often. A number with no mark means an inactive call. The source made the active and inactive calls. Cut-off read from the data, not from the text of the source: active = growth inhibition above about 70%; inactive = the rest.
# How the values were obtained:
# [1] = NCI Yeast Anticancer Drug Screen. Data for the wt1 strain (AID 149);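 note: 0% = growth of vehicle-treated wt1 cultures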; details: S. cerevisiae wt1 strain (SPY 50644) growth inhibition, stronger effect = higher value
# Procedure, shortened: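 The wt1 strain was treated with compounds, and growth was compared with vehicle-treated cultures to give inhibition.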
# [2] = NCI Yeast Anticancer Drug Screen. Data for the rad50EPP+ strain (AID 151);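 note: 0% = growth of vehicle-treated control cultures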; details: S. cerevisiae rad50 mutant strain, stronger effect = higher value
# Procedure, shortened: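 One strain with a rad50 alteration (rad50EPP+) was compound-treated, its growth then compared to that of vehicle controls.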
# [3] = NCI Yeast Anticancer Drug Screen. Data for the mgt1 strain (AID 153); details: S. cerevisiae mgt1 mutant growth inhibition, stronger effect = higher value
# Procedure, shortened: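 After exposure of the mgt1 yeast mutant to compound, growth was measured and reported as inhibition compared with vehicle controls.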
# [4] = NCI Yeast Anticancer Drug Screen. Data for the rad50 strain (AID 155);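 note: 0% = growth of vehicle-only cultures of the same strain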; details: S. cerevisiae rad50 strain growth inhibition, stronger effect = higher value
# Procedure, shortened: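 Cells are treated with compound, grown, and their growth is then scored against vehicle-only cultures of the same repair-deficient yeast strain.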
# [5] = NCI Yeast Anticancer Drug Screen. Data for the mec2-1 strain (AID 157); details: S. cerevisiae mec2-1 strain, stronger effect = higher value
# Procedure, shortened: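 Test agents were screened against the mec2-1 yeast strain, with defined DNA repair or cell cycle alteration. Growth was scored as inhibition against vehicle-only controls.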
# [6] = NCI Yeast Anticancer Drug Screen. Data for the rad14 strain (AID 159);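 note: 0% = growth of vehicle-treated control cultures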; details: S. cerevisiae rad14 strain growth inhibition, stronger effect = higher value
# Procedure, shortened: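 Readout: yeast growth inhibition, referenced to vehicle-only cultures. Strain bears a defined alteration in DNA damage repair.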
# [7] = NCI Yeast Anticancer Drug Screen. Data for the sgs1 mgt1 strain (AID 161);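 note: 0% = growth of cultures given vehicle only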; details: S. cerevisiae sgs1 mgt1 strain, stronger effect = higher value
# Procedure, shortened: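 Mutant yeast exposed to compound; growth scored against vehicle-only wells.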
# [8] = NCI Yeast Anticancer Drug Screen. Data for the CLN2oe strain (AID 163);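 note: 0% = growth of vehicle-only control cultures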; details: S. cerevisiae CLN2oe strain, stronger effect = higher value
# Procedure, shortened: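 Here, growth inhibition in a cell-cycle-altered yeast strain after compound exposure was quantified against vehicle control growth.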
# [9] = NCI Yeast Anticancer Drug Screen. Data for the cln2 rad14 strain (AID 165);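 note: 0% = growth equal to vehicle treated cultures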; details: S. cerevisiae cln2 rad14 strain, stronger effect = higher value
# Procedure, shortened: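 Growth of compound-exposed yeast (cln2 rad14 genotype) measured and expressed as inhibition relative to vehicle.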
# [10] = NCI Yeast Anticancer Drug Screen. Data for the bub3 strain (AID 167); details: S. cerevisiae bub3 mutant strain, stronger effect = higher value
# Procedure, shortened: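 Part of a panel of yeast mutants defective in DNA damage repair or cell cycle regulation. Each strain is grown with compound, and inhibition is calculated relative to solvent-treated cultures.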
# [11] = NCI Yeast Anticancer Drug Screen. Data for the wt2 strain (AID 169);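 note: 0% = growth of vehicle-treated yeast cultures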; details: S. cerevisiae wt2 strain growth inhibition, stronger effect = higher value
# Procedure, shortened: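 Genetically defined yeast strains from a DNA-repair/cell-cycle panel were used. Compound-exposed yeast growth was measured, and the inhibition was calculated relative to vehicle treatment.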
# [12] = NCI Yeast Anticancer Drug Screen. Data for the mlh1 strain (AID 171);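 note: 0% = growth of vehicle-treated control cultures of the same strain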; details: S. cerevisiae mlh1 strain growth inhibition, stronger effect = higher value
# Procedure, shortened: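 Here the genetically defined yeast mutant is grown with each compound, and the extent to which its growth falls below that of vehicle-exposed cells is reported.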
# [13] = NCI Yeast Anticancer Drug Screen. Data for the sgs1 strain (AID 173);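 note: 0% = growth of vehicle-only control cultures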; details: S. cerevisiae sgs1 mutant, stronger effect = higher value
# Procedure, shortened: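 Relative growth inhibition, referenced to vehicle, was determined in a yeast strain with a defined alteration affecting DNA damage repair or cell cycle control after compound exposure.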
# [14] = NCI Yeast Anticancer Drug Screen. Data for the mlh1 rad18 strain (AID 175); details: S. cerevisiae mlh1 rad18 strain growth inhibition, stronger effect = higher value
# Procedure, shortened: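 In this whole-cell yeast screen, a strain with altered DNA damage repair is challenged with compound, and its growth is measured against matched vehicle-treated controls.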
# [15] = NCI Yeast Anticancer Drug Screen. Data for the rad18 strain (AID 177); details: S. cerevisiae rad18 mutant growth inhibition, stronger effect = higher value
# Procedure, shortened: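 Screen uses a yeast strain with a defined lesion in DNA damage repair; compound effect is read as loss of growth compared to untreated vehicle cultures.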
# [16] = at 5.0 µM (retest, dose inferred, filed as 0.5)
# [17] = at 50.0 µM (retest, dose inferred, filed as 5.0)
smiles,measurement,setting,value
N=C(N)c1ccc(N=Nc2c(O)ccc3c2[nH]c2ccccc23)cc1,growth inhibition,[1]; at 1.2 µM,-2%
same,growth inhibition,[1]; at 3.7 µM,-1%
same,growth inhibition,[1]; at 11.0 µM,69%
same,growth inhibition,[1]; at 33.0 µM,95% (active)
same,growth inhibition,[1]; at 100.0 µM,97% (active)
same,growth inhibition,[2]; at 1.2 µM,8%
same,growth inhibition,[2]; at 3.7 µM,36%
same,growth inhibition,[2]; at 11.0 µM,57%
same,growth inhibition,[2]; at 33.0 µM,87% (active)
same,growth inhibition,[2]; at 100.0 µM,95% (active)
same,growth inhibition,[3]; at 1.2 µM,-2%
same,growth inhibition,[3]; at 3.7 µM,2%
same,growth inhibition,[3]; at 11.0 µM,64%
same,growth inhibition,[3]; at 33.0 µM,95% (active)
same,growth inhibition,[3]; at 100.0 µM,95% (active)
same,growth inhibition,[4]; at 1.2 µM,-2%
same,growth inhibition,[4]; at 3.7 µM,11%
same,growth inhibition,[4]; [16],57%
same,growth inhibition,[4]; at 11.0 µM,91% (active)
same,growth inhibition,[4]; at 33.0 µM,95% (active)
same,growth inhibition,[4]; [17],98% (active)
same,growth inhibition,[4]; at 50.0 µM,97.8% (active)
same,growth inhibition,[4]; at 100.0 µM,95% (active)
same,growth inhibition,[5]; at 1.2 µM,-3%
same,growth inhibition,[5]; at 3.7 µM,-1%
same,growth inhibition,[5]; [16],15%
same,growth inhibition,[5]; at 11.0 µM,68%
same,growth inhibition,[5]; at 33.0 µM,95% (active)
same,growth inhibition,[5]; [17],96% (active)
same,growth inhibition,[5]; at 50.0 µM,98.2% (active)
same,growth inhibition,[5]; at 100.0 µM,97% (active)
same,growth inhibition,[6]; at 1.2 µM,-1%
same,growth inhibition,[6]; at 3.7 µM,3%
same,growth inhibition,[6]; at 11.0 µM,90% (active)
same,growth inhibition,[6]; at 33.0 µM,96% (active)
same,growth inhibition,[6]; at 100.0 µM,97% (active)
same,growth inhibition,[7]; [16],17%
same,growth inhibition,[7]; [17],97% (active)
same,growth inhibition,[7]; at 50.0 µM,96.8% (active)
same,growth inhibition,[8]; at 1.2 µM,-3%
same,growth inhibition,[8]; at 3.7 µM,5%
same,growth inhibition,[8]; at 11.0 µM,41%
same,growth inhibition,[8]; at 33.0 µM,93% (active)
same,growth inhibition,[8]; at 100.0 µM,94% (active)
same,growth inhibition,[9]; [16],-24%
same,growth inhibition,[9]; [17],95% (active)
same,growth inhibition,[9]; at 50.0 µM,95.9% (active)
same,growth inhibition,[10]; at 1.2 µM,-4%
same,growth inhibition,[10]; at 3.7 µM,-3%
same,growth inhibition,[10]; [16],19%
same,growth inhibition,[10]; at 11.0 µM,79% (active)
same,growth inhibition,[10]; at 33.0 µM,95% (active)
same,growth inhibition,[10]; [17],97% (active)
same,growth inhibition,[10]; at 50.0 µM,98.2% (active)
same,growth inhibition,[10]; at 100.0 µM,93% (active)
same,growth inhibition,[11]; at 1.2 µM,-3%
same,growth inhibition,[11]; at 3.7 µM,5%
same,growth inhibition,[11]; at 11.0 µM,84% (active)
same,growth inhibition,[11]; at 33.0 µM,95% (active)
same,growth inhibition,[11]; at 100.0 µM,97% (active)
same,growth inhibition,[12]; at 1.2 µM,1%
same,growth inhibition,[12]; at 3.7 µM,2%
same,growth inhibition,[12]; at 11.0 µM,71% (active)
same,growth inhibition,[12]; at 33.0 µM,92% (active)
same,growth inhibition,[12]; at 100.0 µM,96% (active)
same,growth inhibition,[13]; at 1.2 µM,0%
same,growth inhibition,[13]; at 3.7 µM,21%
same,growth inhibition,[13]; at 11.0 µM,92% (active)
same,growth inhibition,[13]; at 33.0 µM,96% (active)
same,growth inhibition,[13]; at 100.0 µM,96% (active)
same,growth inhibition,[14]; [16],24%
same,growth inhibition,[14]; [17],98% (active)
same,growth inhibition,[14]; at 50.0 µM,98.3% (active)
same,growth inhibition,[15]; at 1.2 µM,-10%
same,growth inhibition,[15]; at 3.7 µM,11%
same,growth inhibition,[15]; at 11.0 µM,93% (active)
same,growth inhibition,[15]; at 33.0 µM,96% (active)
same,growth inhibition,[15]; at 100.0 µM,95% (active)
CC(C)OC(CCC#N)c1ccc(Cl)cc1 (stereo unspecified),growth inhibition,[1]; at 1.2 µM,-35%
same,growth inhibition,[1]; at 3.7 µM,-28%
same,growth inhibition,[1]; at 11.0 µM,-24%
same,growth inhibition,[1]; at 33.0 µM,-13%
same,growth inhibition,[1]; at 100.0 µM,4%
same,growth inhibition,[2]; at 1.2 µM,-6%
same,growth inhibition,[2]; at 3.7 µM,1%
same,growth inhibition,[2]; at 11.0 µM,2%
same,growth inhibition,[2]; at 33.0 µM,5%
same,growth inhibition,[2]; at 100.0 µM,20%
same,growth inhibition,[3]; at 1.2 µM,-46%
same,growth inhibition,[3]; at 3.7 µM,-44%
same,growth inhibition,[3]; at 11.0 µM,-41%
same,growth inhibition,[3]; at 33.0 µM,-17%
same,growth inhibition,[3]; at 100.0 µM,7%
same,growth inhibition,[4]; at 1.2 µM,-22%
same,growth inhibition,[4]; at 3.7 µM,-25%
same,growth inhibition,[4]; [16],62%
same,growth inhibition,[4]; at 11.0 µM,-26%
same,growth inhibition,[4]; at 33.0 µM,-6%
same,growth inhibition,[4]; [17],99% (active)
same,growth inhibition,[4]; at 50.0 µM,3.4%
same,growth inhibition,[4]; at 100.0 µM,24%
same,growth inhibition,[5]; at 1.2 µM,-29%
same,growth inhibition,[5]; at 3.7 µM,-28%
same,growth inhibition,[5]; [16],55%
same,growth inhibition,[5]; at 11.0 µM,-18%
same,growth inhibition,[5]; at 33.0 µM,-2%
same,growth inhibition,[5]; [17],99% (active)
same,growth inhibition,[5]; at 50.0 µM,7.95%
same,growth inhibition,[5]; at 100.0 µM,7%
same,growth inhibition,[6]; at 1.2 µM,-22%
same,growth inhibition,[6]; at 3.7 µM,-26%
same,growth inhibition,[6]; at 11.0 µM,-12%
same,growth inhibition,[6]; at 33.0 µM,-6%
same,growth inhibition,[6]; at 100.0 µM,1%
same,growth inhibition,[7]; [16],2%
same,growth inhibition,[7]; [17],-4%
same,growth inhibition,[7]; at 50.0 µM,56%
same,growth inhibition,[8]; at 1.2 µM,11%
same,growth inhibition,[8]; at 3.7 µM,-6%
same,growth inhibition,[8]; at 11.0 µM,14%
same,growth inhibition,[8]; at 33.0 µM,15%
same,growth inhibition,[8]; at 100.0 µM,11%
same,growth inhibition,[9]; [16],48%
same,growth inhibition,[9]; [17],46%
same,growth inhibition,[9]; at 50.0 µM,6.8%
same,growth inhibition,[10]; at 1.2 µM,-18%
same,growth inhibition,[10]; at 3.7 µM,-12%
same,growth inhibition,[10]; [16],44%
same,growth inhibition,[10]; at 11.0 µM,-19%
same,growth inhibition,[10]; at 33.0 µM,5%
same,growth inhibition,[10]; [17],45%
same,growth inhibition,[10]; at 50.0 µM,-1.8%
same,growth inhibition,[10]; at 100.0 µM,4%
same,growth inhibition,[11]; at 1.2 µM,-19%
same,growth inhibition,[11]; at 3.7 µM,-21%
same,growth inhibition,[11]; at 11.0 µM,-17%
same,growth inhibition,[11]; at 33.0 µM,-12%
same,growth inhibition,[11]; at 100.0 µM,12%
same,growth inhibition,[12]; at 1.2 µM,-23%
same,growth inhibition,[12]; at 3.7 µM,-15%
same,growth inhibition,[12]; at 11.0 µM,-16%
same,growth inhibition,[12]; at 33.0 µM,6%
same,growth inhibition,[12]; at 100.0 µM,11%
same,growth inhibition,[13]; at 1.2 µM,-20%
same,growth inhibition,[13]; at 3.7 µM,-11%
same,growth inhibition,[13]; at 11.0 µM,-8%
same,growth inhibition,[13]; at 33.0 µM,17%
same,growth inhibition,[13]; at 100.0 µM,40%
same,growth inhibition,[14]; [16],42%
same,growth inhibition,[14]; [17],100% (active)
same,growth inhibition,[14]; at 50.0 µM,19.9%
same,growth inhibition,[15]; at 1.2 µM,-29%
same,growth inhibition,[15]; at 3.7 µM,-32%
same,growth inhibition,[15]; at 11.0 µM,-24%
same,growth inhibition,[15]; at 33.0 µM,-16%
same,growth inhibition,[15]; at 100.0 µM,0%
